Measured values published in PubChem BioAssay (Tox21).
The source made the active and inactive calls. Calls come from the whole dose curve; as a rule, active = well fitted curve in the direction sought with a large enough effect in the repeat runs; inconclusive = weak or mixed curves; inactive = flat fitted curve, though single readings scatter.

test: qHTS assay to test for compound auto fluorescence at 535 nm (green) in HEK293 cell free culture (AID 720682); conditions: cell-free medium, green autofluorescence 485/535 nm; series mostly up to 46 µM
Excerpt: U.S. Tox21 Program National Center for Advancing Translational Sciences [NCATS] NIH Chemical Genomics Center [NCGC] U.S. Environmental Protection Agency [EPA] National Institutes of Environmental Health Sciences [NIEHS] National Toxicology Program [NTP] U.S. Food and Drug Administration [FDA] Tox21 Assay Overview: Compound auto fluorescence often interferes with screening of the compound library against various biological targets and signaling pathways. Some of these compounds may have fluorophoric properties. Such properties may interfere with the assay outputs resulting in false positives and/or negatives. To decrease such complications and ensure the compound activities are relevant in terms of biological response, the Tox21 10K compound library was screened for auto fluorescence. From the fluorophores used as reporter signals in our screening assays, the auto fluorescence equivalencies of compounds against three fluorophores have been evaluated: Triamterene, Fluorescein and Rose Bengal sodium for blue, green and red fluorescence, respectively. The fluorescence intensities were measured using Excitation/Emission wavelengths at 405/460nm, 485/535nm and 540/590nm for blue, green and red labels, respectively. This assay includes the green fluorescence data.
Tox21 Assay Protocol Summary: 5 uL of culture medium (DMEM containing 10% FBS) per well was dispensed into black wall/clear bottom 1536-well plates using a Multidrop Combi Dispenser (ThermoFisher Scientific, Waltham, MA). After 23 nL compound or DMSO vehicle was transferred into assay plate by a pintool work station (Kalypsys, San Diego, CA), fluorescence intensities in the assay plates were measured by an Envision (PerkinElmer, Shelton, CT) plate reader using three labels for measuring blue, green and red fluorescence at […] 460, 535 and 590nm respectively.

Structure (SMILES) | outcome
c1ccc2c(c1)OCC(CN1CCCCC1)O2 (stereo not given) | inactive
Cc1ncc(C[n+]2csc(CCOP(=O)(O)O)c2C)c(N)n1 | inactive
CCOc1ccc(NC(=S)Nc2ccc(OCC)cc2)cc1 | inactive
C/C(=C(/CCO)SSCC1CCCO1)N(C=O)Cc1cnc(C)nc1N (stereo not given) | inactive
C/C(=C\C(=O)OCCCCCCCCC(=O)O)C[C@@H]1OC[C@H](C[C@@H]2O[C@H]2[C@@H](C)[C@H](C)O)[C@@H](O)[C@H]1O | inactive
NS(=O)(=O)c1cc(Cl)c(Cl)c(S(N)(=O)=O)c1 | inactive
FC(F)(F)COCC(F)(F)F | inactive
Cc1cc(Br)ccc1NC(=O)CCl | inactive
CN=C(N)NCCC[C@H](N)C(=O)O | inactive
COc1ccc2ccccc2c1 | inactive
Nc1nc(/C(=C/CC(=O)O)C(=O)N[C@@H]2C(=O)N3C(C(=O)O)=CCS[C@H]23)cs1 | inactive
O=C(O)Cc1nn(Cc2ccc(Br)cc2F)c(=O)c2ccccc12 | inactive
CCCCCCOC(=O)c1cccnc1 | inactive
O=C[C@H](O)[C@@H](O)[C@@H](O)[C@H](O)CO | inactive
NCc1cccc(C2CCN(C(=O)c3ccc(C#Cc4ccccc4F)o3)CC2)c1 | inactive
CCOc1cc(CC(=O)N[C@@H](CC(C)C)c2ccccc2N2CCCCC2)ccc1C(=O)O | inactive
CC(C)Cc1ccc([C@H](C)C(=O)O)cc1 | inactive
CC[C@@]1([C@@H]2O[C@@H]([C@H]3O[C@@](O)(CO)[C@H](C)C[C@@H]3C)C[C@@H]2C)CC[C@H]([C@]2(C)CC[C@]3(C[C@H](O)[C@@H](C)[C@@H]([C@@H](C)[C@@H](OC)[C@H](C)C(=O)O)O3)O2)O1 (stereo in doubt) | inactive
O=C(O)COc1ccc(C(=O)c2cccs2)c(Cl)c1Cl | inactive
O=S(=O)(O)CC(S)CS (stereo not given) | inactive

Structure (SMILES) | outcome
C=CC1=C(C(=O)O)N2C(=O)[C@@H](NC(=O)/C(=N/OCC(=O)O)c3csc(N)n3)[C@H]2SC1 (stereo in doubt) | inactive
CCSCC | inactive
C=CC1=C(C(=O)O)N2C(=O)[C@@H](NC(=O)/C(=N\O)c3csc(N)n3)[C@H]2SC1 (stereo in doubt) | inactive
C[N+]1(CCCCC[N+]2(C)CCCC2)CCCC1 | inactive
CC(Cc1ccc(O)c(O)c1)C(C)Cc1ccc(O)c(O)c1 (stereo not given) | inactive
CN(C)CCC(O)(c1ccccc1)c1ccccc1Cl (stereo not given) | inactive
CS(=O)(=O)c1ccc([C@@H](CC2CCCC2)C(=O)Nc2cnccn2)cc1Cl | inactive
CON=C1C[C@]2(C[C@@H]3C[C@@H](C/C=C(\C)C[C@@H](C)/C=C/C=C4\CO[C@@H]5[C@H](O)C(C)=C[C@@H](C(=O)O3)[C@]45O)O2)O[C@H](/C(C)=C/C(C)C)[C@H]1C | inactive
Clc1nc(C(Cl)(Cl)Cl)c(Cl)c(Cl)c1Cl | inactive
CCC1OC(=O)C[C@@H](O)[C@H](C)[C@@H](O[C@@H]2O[C@H](C)C[C@H](N(C)C)[C@H]2O)[C@@H](CC=O)C[C@@H](C)C(=O)/C=C/[C@]2(C)OC2C1C (stereo not given in full) | inactive
NC(=O)C1c2ccccc2CCc2ccccc21 | inactive
S=C1NC=NC2N=CNC12 (stereo not given) | inactive
COc1ccc(/C=N/NC(=O)c2ccncc2)c(C(=O)O)c1OC | inactive
Cc1ccc(C(C)(C)c2ccc(C)cc2)cc1 | inactive
COC1[C@@H](O[C@@H]2O[C@H](C)[C@@H](O[C@H]3C[C@@](C)(O)[C@H](OC(=O)CC(C)C)[C@H](C)O3)[C@H](N(C)C)[C@H]2O)[C@@H](CC=O)C[C@@H](C)[C@@H](O)/C=C/C=C/C[C@@H](C)OC(=O)C[C@H]1OC(C)=O (stereo not given in full) | inactive
COc1c(Br)cc(Br)c(C)c1Br | inactive
O=C(CCN1CCC(c2ccccc2)C1)c1ccc2c(c1)OCCO2 (stereo not given) | inactive
O=P(O)(O)OP(=O)(O)OP(=O)(O)O | inactive
CC(=O)N[C@@H](C=O)[C@H](O)[C@H](O)[C@@H](O)CO | inactive
CN(C)CCOc1ccc(/C(=C(/CCCl)c2ccccc2)c2ccccc2)cc1 | inactive
